Measured values: PubChem BioAssay (NCI)
This is part of a sample that, as a whole, favours compounds with a hit. Of some 79,000 tested, about 15% had one in any assay. Active and inactive are the calls of the source. Cut-off read from the data, not from the text of the source: active = growth inhibition above about 70%; inactive = the rest.

Columns and labels:
[1] = NCI Yeast Anticancer Drug Screen. Data for the rad50 strain (AID 155);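 note: 0% = growth of vehicle-only cultures of the same strain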; conditions: S. cerevisiae rad50 strain growth inhibition, active compounds read high
Summary of the method: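 Cells are treated with compound, grown, and their growth is then scored against vehicle-only cultures of the same repair-deficient yeast strain.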

[2] = NCI Yeast Anticancer Drug Screen. Data for the mec2-1 strain (AID 157); conditions: S. cerevisiae mec2-1 strain, active compounds read high
Summary of the method: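 Using mec2-1 yeast: add compound, measure growth, express inhibition versus vehicle-treated cultures.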

[3] = NCI Yeast Anticancer Drug Screen. Data for the sgs1 mgt1 strain (AID 161);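 note: 0% = growth of cultures given vehicle only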; conditions: S. cerevisiae sgs1 mgt1 strain, active compounds read high
Summary of the method: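 Percent growth inhibition was derived by comparing compound-exposed mutant yeast with vehicle-exposed cultures. The strain carries alterations in DNA damage repair.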

[4] = NCI Yeast Anticancer Drug Screen. Data for the cln2 rad14 strain (AID 165);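 note: 0% = growth equal to vehicle treated cultures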; conditions: S. cerevisiae cln2 rad14 strain, active compounds read high
Summary of the method: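 Yeast strain cln2 rad14, bearing defects in cell cycle control and DNA repair, serves as the test system; values reflect growth inhibition compared with vehicle.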

[5] = NCI Yeast Anticancer Drug Screen. Data for the bub3 strain (AID 167); conditions: S. cerevisiae bub3 mutant strain, active compounds read high
Summary of the method: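 Part of a panel of yeast mutants defective in DNA damage repair or cell cycle regulation. Each strain is grown with compound, and inhibition is calculated relative to solvent-treated cultures.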

[6] = NCI Yeast Anticancer Drug Screen. Data for the mlh1 rad18 strain (AID 175); conditions: S. cerevisiae mlh1 rad18 strain growth inhibition, active compounds read high
Summary of the method: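 Steps: expose repair-defective yeast to compound; measure growth; express inhibition against vehicle-treated controls.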

[7] = at 5.0 µM (retest, dose inferred, filed as 0.5)
[8] = at 50.0 µM (retest, dose inferred, filed as 5.0)

Measured: growth inhibition

CCCN(CCC)C(=O)c1nc(N)nc(-c2ccc(OC)cc2)c1-c1ccc(OC)cc1
inactive: [1]; [7] 9% | [1]; [8] 9% | [1]; at 50.0 µM -23.6% | [2]; [7] -1% | [2]; [8] -1% | [2]; at 50.0 µM -30.1% | [3]; [7] -6% | [3]; [8] -6% | [3]; at 50.0 µM 29.4% | [4]; [7] 0% | [4]; [8] 0% | [4]; at 50.0 µM 2.55% | [5]; [7] -10% | [5]; [8] -10% | [5]; at 50.0 µM -21.4% | [6]; [7] -9% | [6]; [8] -9% | [6]; at 50.0 µM -42%

CC(C(O)Cc1ccccc1)N(C)N=Nc1ccc([N+](=O)[O-])cc1 (stereo not given)
active: [1]; [8] 84% | [3]; [8] 91% | [3]; at 50.0 µM 85.7% | [4]; [8] 86% | [5]; [8] 92% | [5]; at 50.0 µM 72.7% | [6]; [8] 89% | [6]; at 50.0 µM 78.5%
inactive: [1]; [7] 35% | [1]; at 50.0 µM 64.3% | [2]; [7] 18% | [2]; [8] 59% | [2]; at 50.0 µM 61.6% | [3]; [7] 24% | [4]; [7] 21% | [4]; at 50.0 µM 28.3% | [5]; [7] 23% | [6]; [7] 51%

Cc1cc(O)ccc1N=Nc1ccccc1
active: [1]; [8] 99% | [1]; at 50.0 µM 99.7% | [2]; [8] 99% | [2]; at 50.0 µM 99.8% | [3]; [8] 99% | [3]; at 50.0 µM 99.7% | [4]; [8] 99% | [4]; at 50.0 µM 99.4% | [5]; [8] 99% | [5]; at 50.0 µM 99.5% | [6]; [8] 99% | [6]; at 50.0 µM 99.7%
inactive: [1]; [7] 10% | [2]; [7] -1% | [3]; [7] -1% | [4]; [7] -8% | [5]; [7] 14% | [6]; [7] 1%

COc1ccccc1C(=O)[O][Sn]([c]1ccccc1)([c]1ccccc1)[c]1ccccc1
active: [1]; [7] 100% | [1]; [8] 99% | [1]; at 50.0 µM 99.2% | [2]; [7] 100% | [2]; [8] 100% | [2]; at 50.0 µM 99.3% | [3]; [7] 99% | [3]; [8] 99% | [3]; at 50.0 µM 99.3% | [4]; [7] 99% | [4]; [8] 99% | [4]; at 50.0 µM 89.3% | [5]; [7] 100% | [5]; [8] 99% | [5]; at 50.0 µM 99% | [6]; [7] 99% | [6]; [8] 99% | [6]; at 50.0 µM 98.7%

COc1ccc(C2COc3cc(O)c(O)cc3C2)cc1OC (stereo not given)
active: [2]; [8] 81% | [2]; at 50.0 µM 72.2% | [6]; [8] 90% | [6]; at 50.0 µM 88%
inactive: [1]; [7] -10% | [1]; [8] 60% | [1]; at 50.0 µM 61.4% | [2]; [7] 14% | [3]; [7] 7% | [3]; [8] 69% | [3]; at 50.0 µM 43.3% | [4]; [7] -6% | [4]; [8] 2% | [4]; at 50.0 µM 51.5% | [5]; [7] -14% | [5]; [8] 60% | [5]; at 50.0 µM 29.6% | [6]; [7] 1%
